# Compounds without any hit were thinned out: in the full panel of roughly 83,000, 20% have a hit.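 Cells were grown in 96-well plates and exposed to the test compound at a single concentration for 48 hours; results are reported as percent growth, with values below 10 considered active.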 Unmarked numbers belong to inactive results. The source made the active and inactive calls.
# Tests used:
# Test in all cases: NCI-60 one-dose screen, 48 h (100 = growth as untreated, 0 = no growth, -100 = all killed)
# Details in all cases: 10 µM unless noted
# [1] = test system: BT-549 breast
# [2] = test system: MDA-MB-435 melanoma
# [3] = test system: SW-620 colon
# [4] = test system: HCT-116 colon
# [5] = test system: HCC-2998 colon
# [6] = test system: KM12 colon
# [7] = test system: MCF7 breast
SMILES,growth [1] [%],growth [2],growth [3],growth [4],growth [5],growth [6],growth [7]
Fc1ccc([C@@H]2CCNC[C@H]2COc2ccc3c(c2)OCO3)cc1,84.2,46.5%,98.4%,49.8%,-66.8% (active),76.4%,–
Nc1ccc(C2=NN(c3ccccc3)C(c3ccc(Cl)cc3)C2)cc1 (configuration not stated),70.4,49.9%,41.2%,-57.3% (active),76.8%,18.3%,–
Clc1nc(Cl)c2ncn(-c3ccccc3)c2n1,86.2,64.5%,36.5%,32.1%,100%,79.5%,–
CC(C)(C)c1cc(O)c(O)c(C(C)(C)C)c1,61.2,–,19.3%,15.8%,59.5%,48.1%,36.3%
O=C(/C(=C/c1ccc([N+](=O)[O-])cc1)c1ccccc1)c1ccccc1,15.5,10.9%,11.7%,6.38% (active),–,19.6%,–
CCCCc1nc(Cl)c(CO)n1Cc1ccc(-c2ccccc2-c2nn[nH]n2)cc1,106,96.5%,103%,102%,104%,103%,–
O=C(NCCCO)c1cc(Cl)ccc1O,19.2,–,23.1%,10.9%,21.4%,14.5%,18.9%
O=C1NCC(Nc2ccc(Br)cc2Cl)C(=O)N1 (configuration not stated),–,111%,100%,102%,116%,108%,103%
COc1ccc(/C=N\Nc2ccc([N+](=O)[O-])cn2)cc1OC,–,72.9%,61.5%,17.1%,99.7%,44.1%,74.7%
COc1ccc(Cn2cc3c(c2-c2ccccc2)CCc2cncnc2-3)cc1,–,0.92% (active),27.5%,27.2%,53.1%,26.6%,–
CSC1=Nc2c(c(C)c(-c3ccccc3)n2CCCN2CCCCC2)C2=NC(=O)C[C@H](C)N12,–,26.3%,61.5%,42.9%,60.7%,2.35% (active),13.9%
O=C(O)C(=O)O,–,96.4%,112%,101%,–,102%,98.4%
CCOc1ccccc1C(=O)OCC(=O)Nc1cccc(S(=O)(=O)N(C)C)c1,–,96.2%,97%,96.1%,98.9%,104%,102%
Cc1cc(C)n(C(=O)c2nn(-c3ccc(Cl)cc3)cc2O)n1,–,32.1%,81.4%,8.59% (active),82.8%,36.3%,81%
CCCOc1ccc2c(c1)CC[C@@H]1[C@@H]2CC[C@@]2(C)[C@H]1CC[C@]2(C)O,–,84.3%,53.8%,83.9%,74.7%,35.6%,101%
O=c1[nH]c(=O)n(C2CC(O)C(CO)O2)cc1C(F)(F)F (configuration not stated),–,47.8%,52.7%,39.4%,–,51.8%,23.6%
CCN(CC)CCOc1ccc(C2=C(c3ccccc3)CCc3cc(OC)ccc32)cc1,–,-33.9% (active),-59% (active),5.52% (active),–,-18.4% (active),-9.06% (active)
CCN(CC)CCOc1ccccc1-n1c(C)ccc1-c1ccccc1,–,42.1%,36.7%,–,24.2%,50.6%,98.3%
COc1ccc(C2=NN(C(C)=O)C(c3cc(OC)c(OC)c(OC)c3)C2)cc1 (configuration not stated),–,34.1%,98%,103%,94.9%,60.5%,–
Nc1cc(Cl)c(S(N)(=O)=O)cc1S(N)(=O)=O,–,113%,107%,121%,–,105%,96.2%
C[n+]1c2ccccc2c(Nc2ccc(N3CCCCC3)cc2)c2[nH]c3ccccc3c21,–,-96.4% (active),-90.8% (active),-98.7% (active),-96.1% (active),-96.5% (active),-74.6% (active)
Nc1nc(Cl)c2[nH]cnc2n1,–,102%,105%,104%,-51.2% (active),109%,108%
COc1ccc2[nH]c(-c3ccccc3)cc2c1,–,100%,102%,100%,118%,99.3%,95%

SMILES,growth [1] [%],growth [2],growth [3],growth [4],growth [5],growth [6],growth [7]
O=[N+]([O-])c1ccc(N/N=C/c2c(O)ccc3ccccc23)nc1,–,58.5%,48.7%,25.9%,54.2%,44.2%,17.3%
CC(=O)NCCSC(=O)C(=O)SCCNC(C)=O,–,106%,116%,110%,-45.3% (active),107%,125%
O=C(c1nn(-c2ccc(Cl)cc2)cc1O)n1nc(C(F)(F)F)cc1-c1ccccc1,–,48.1%,39.6%,8.39% (active),43.2%,50.8%,44%
C=C(C)[C@@H]1C/C=C(/C=O)CC[C@@H]2O[C@@]2(C)CC/C=C(\C)CC1,–,107%,115%,105%,126%,122%,106%
C=C(C)[C@H]1CC/C(C)=C/CC[C@]2(C)O[C@H]2CC/C(C=O)=C\C1O (some centres not stated),–,120%,108%,105%,111%,114%,97.2%
CN1CCCC1c1cccnc1 (configuration not stated),–,119%,108%,104%,–,104%,97.1%
Oc1ccccc1C=Nc1ccccc1N=Cc1ccccc1O.[Cu+2],–,56%,83.4%,57.9%,74.2%,44.6%,27.6%
CCOC(=O)C(C(C)=O)c1nc2sc3cc(Cl)ccc3n2c(=N)c1C#N (configuration not stated),–,104%,98.4%,103%,131%,44.1%,–
CCCCCCC(C)(O)c1ccccc1 (configuration not stated),–,106%,107%,109%,102%,107%,97.4%
CNc1ccc(CSc2ccc(Cl)cc2)cc1,–,87.3%,109%,91.3%,118%,111%,96.2%
Cc1c(C(N)=O)sc2ncn(CC(=O)Nc3ccc(Cl)cc3)c(=O)c12,–,106%,106%,105%,118%,117%,108%
CC(=O)Nc1ccc2c(c1)Cc1c(F)c(F)c(F)c(F)c1-2,–,101%,103%,86.3%,–,92.8%,86.7%
C=C(C)[C@H]1CC/C(C)=C/CC[C@]2(C)O[C@H]2CC/C(COC(C)=O)=C\C1=O,–,95.2%,109%,95%,103%,143%,110%
O=C(/C=C/c1cccnc1)/C=C/c1cccnc1,–,-28.9% (active),-68.6% (active),-92.7% (active),-70.6% (active),-85.1% (active),-39.4% (active)
C[n+]1ccc(Nc2ccc(NC(=O)c3ccc(Nc4cc[n+](C)c5ccc(N)cc45)cc3)cc2)cc1,–,88.7%,105%,95%,-27.7% (active),109%,96.2%
CCCCC1Nc2nc(SC)n(C)c(=O)c2CN(Cc2ccccc2)C1=O (configuration not stated),–,99.4%,107%,97.3%,94.3%,105%,–
C=CCOc1ccc2c(c1)CC[C@@H]1[C@@H]2CC[C@@]2(C)[C@H]1CC[C@]2(C)O,–,86.9%,64.3%,94.4%,94.8%,58.2%,117%
CCC(CCC(C)C1CCC2C3CC=C4CC(O)CCC4(C)C3CCC12C)C(C)C (configuration not stated) (tested in a mixture with another compound),–,85%,104%,79%,-53.1% (active),91.4%,95.8%
C[C@]12C[C@H](O)[C@H]3[C@@H](CCC4=CC(=O)CC[C@@]43C)[C@@H]1CC[C@@H]2C(=O)CO,–,103%,99.1%,106%,–,99.9%,101%
CCOC(=O)C(Cc1ccccc1)(C(=O)OCC)C(Br)C(=O)c1ccccc1 (configuration not stated),–,77.3%,39.8%,53.3%,100%,97.9%,56.9%
O=C1CC(C(F)(F)F)=NN1C(=O)c1nn(-c2ccc(Cl)cc2)cc1O,–,95.3%,97.1%,74.1%,89.7%,79.9%,102%
CC(C)(C)c1ccc(S(=O)(=O)O)s1,–,102%,108%,107%,112%,112%,98%
